According to PubChem BioAssay AID1159580 (chemical genetic matrix, 2015):
“And” between values parts separate entries of the source, which are not always exact repeats. Equal values may be shown once. The whole screen tested about 5,500 compounds, of which about 2,000 (36%) were called active. Another 18% or so got no clear call; they are omitted. Cut-off read from the data, not from the text of the source: active = normalized growth mostly below about 0.91 (no sharp cut-off); inconclusive = no clear call, values can overlap the other calls; inactive = mostly above about 0.92. The list shows a part of the results.

Test: chemical genetic growth profiling, strain panel (AID 1159580);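 note: tested at 20 µM; growth read once vehicle control cultures reached saturation at 30 °C; 1 = growth at the plate median or of vehicle wells; lower values mean less growth of the strain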
Conditions: S. cerevisiae deletion strains, growth OD

Measured: normalized growth

CN(C)CCCN1c2ccccc2Sc2ccccc21
inactive: locus YAL013W, strain DEP1, active compounds read low 0.988 and 0.967 | locus YAL021C, strain ccr4, active compounds read low 0.92 | locus YAL026C, strain drs2, active compounds read low 0.936 | locus YAL030W, strain snc1, active compounds read low 1.01 | locus YAL040C, strain CLN3, active compounds read low 0.964 | locus YBL061C, strain skt5, active compounds read low 1 | locus YBR009C, strain hhf1, active compounds read low 0.985 | locus YBR021W, strain FUR4, active compounds read low 0.961 | locus YBR023C, strain chs3, active compounds read low 1 | locus YBR171W, strain sec66, active compounds read low 0.996 | locus YBR229C, strain ROT2, active compounds read low 0.999 | locus YBR231C, strain swc5, active compounds read low 1.03 | locus YBR279W, strain paf1, active compounds read low 0.977 | locus YCL011C, strain gbp2, active compounds read low 0.996 | locus YCL016C, strain dcc1, active compounds read low 1.01 | locus YCL029C, strain bik1, active compounds read low 1.02 | locus YCL061C, strain MRC1 (second series), active compounds read low 0.983 | locus YCL061C, strain MRC1, active compounds read low 0.993 | locus YCL069W, strain vba3, active compounds read low 0.978 | locus YCR088W, strain abp1, active compounds read low 0.984 | locus YDL005C, strain med2, active compounds read low 1.03 | locus YDL035C, strain GPR1, active compounds read low 1.02 | locus YDL040C, strain nat1, active compounds read low 1 | locus YDL074C, strain BRE1, active compounds read low 1.01 | locus YDL101C, strain DUN1, active compounds read low 1.03 | locus YDL134C, strain PPH21, active compounds read low 1.01 | locus YDL185W, strain tfp1, active compounds read low 1.01 | locus YDL192W, strain arf1, active compounds read low 1.02 | locus YDR001C, strain nth1, active compounds read low 0.985 | locus YDR069C, strain doa4, active compounds read low 0.94 | locus YDR101C, strain arx1, active compounds read low 1.01 | locus YDR137W, strain rgp1, active compounds read low 1.13 | locus YDR150W, strain NUM1, active compounds read low 1.01 | locus YDR159W, strain sac3, active compounds read low 0.984 | locus YDR162C, strain NBP2, active compounds read low 1 | locus YDR195W, strain ref2 1.07 | locus YDR297W, strain sur2, active compounds read low 1.01 | locus YDR318W, strain mcm21, active compounds read low 1.02 | locus YDR334W, strain swr1, active compounds read low 0.95 | locus YDR335W, strain msn5, active compounds read low 0.994 | locus YDR363W, strain ESC2, active compounds read low 0.976 | locus YDR388W, active compounds read low 1.01 | locus YDR392W, strain spt3, active compounds read low 1.09 | locus YDR502C, strain sam2, active compounds read low 1.01 | locus YEL003W, strain gim4, active compounds read low 0.994 | locus YEL037C, strain rad23, active compounds read low 0.976 | locus YEL061C, strain CIN8 (second series), active compounds read low 0.96 | locus YEL061C, strain CIN8, active compounds read low 1 | locus YER002W, strain NOP16, active compounds read low 0.988 | locus YER015W, strain faa2, active compounds read low 0.991 | locus YER016W, strain bim1, active compounds read low 0.986 | locus YER110C, active compounds read low 1.02 | locus YER111C, strain swi4, active compounds read low 0.973 | locus YER155C, strain BEM2 (second series), active compounds read low 1.01 | locus YER155C, strain BEM2, active compounds read low 1 | locus YER167W, strain BCK2, active compounds read low 1.01 | locus YFR010W, strain ubp6, active compounds read low 0.92 | locus YGL078C, strain dbp3, active compounds read low 1.01 | locus YGL086W, strain mad1, active compounds read low 1.02 | locus YGL167C, strain pmr1, active compounds read low 0.981 | locus YGL173C, strain kem1, active compounds read low 0.981 | locus YGL227W, strain vid30, active compounds read low 0.996 | locus YGL240W, strain doc1, active compounds read low 1.04 | locus YGL248W, strain PDE1, active compounds read low 1 | locus YGL253W, strain hxk2, active compounds read low 0.994 | locus YGR078C, strain PAC10, active compounds read low 1.01 | locus YGR135W, strain pre9, active compounds read low 0.993 | locus YGR229C, strain SMI1, active compounds read low 0.971 | locus YGR252W, strain gcn5, active compounds read low 0.975 | locus YHR013C, strain ard1, active compounds read low 0.964 | locus YHR027C, strain rpn1, active compounds read low 0.989 | locus YHR030C, strain SLT2, active compounds read low 1 and 1.01 | locus YHR079C, strain IRE1 (second series), active compounds read low 1.01 | locus YHR079C, strain IRE1, active compounds read low 1.01 | locus YHR094C, strain hxt1, active compounds read low 1.01 | locus YHR129C, strain ARP1, active compounds read low 1.02 | locus YHR142W, strain chs7, active compounds read low 1.01 | locus YHR200W, strain rpn10, active compounds read low 1.02 | locus YIL066C, strain RNR3, active compounds read low 1 | locus YIL073C, strain SPO22, active compounds read low 1.02 | locus YIL125W, strain kgd1, active compounds read low 1.01 | locus YIR030C, strain dcg1, active compounds read low 1.02 | locus YJL092W, strain hpr5, active compounds read low 0.989 | locus YJL095W, strain BCK1 (second series), active compounds read low 1 | locus YJL095W, strain BCK1, active compounds read low 0.987 and 1.02 | locus YJL115W, strain asf1, active compounds read low 0.975 | locus YJL129C, strain trk1, active compounds read low 1.01 | locus YJL134W, strain LCB3, active compounds read low 1 | locus YJL154C, strain vps35, active compounds read low 0.977 | locus YJL164C, strain tpk1, active compounds read low 0.992 | locus YJL166W, strain qcr8, active compounds read low 0.995 | locus YJL168C, strain set2, active compounds read low 1.02 | locus YJL187C, strain SWE1 (second series), active compounds read low 1 | locus YJR043C, strain POL32, active compounds read low 1.02 | locus YJR066W, strain TOR1, active compounds read low 0.963
